Results from PubChem BioAssay.
Active and inactive are the calls of the source.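 Rule for the calls, unless noted: active = mean z-score across replicates of 1.96 or higher in either the MELAS or the Rieske mutant cell line; inactive = the rest.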

How the values were obtained:
[1] = MELAS cybrid and Rieske KO viability enhancers – cell-based, MELAS cybrids, Rieske KO mouse fibroblasts, CellTiter-Glo, primary screen (AID 1508586); conditions: low glucose;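 note: test concentration not given here; z relative to plate mean and SD of compound and empty wells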
[2] = galactose survival enhancers in mitochondrial complex I cybrids – cell-based, galactose medium, ATP luminescence, primary screen (AID 1645843;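 active = z-score of at least 1.8 in each of two replicates, scored against plate mean and spread of sample wells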;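 note: positive z means more ATP and so rescue of galactose-driven cybrid death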); conditions: complex I mutant cybrid cells, 72 h, stronger effect = higher value
[3] = MELAS cybrid survival, CellTiter-Glo 48 h, stronger effect = higher value
[4] = Rieske KO mouse fibroblast survival, CellTiter-Glo 72 h

SMILES | z-score [1, 3] | z-score [1, 4] | z-score [2]
COC1CN(Cc2cn(C)c3ccccc23)CC(=O)N(Cc2ccccc2)C1 (stereo not drawn) | -0.128 (inactive) | -0.0158 | 0.47 (inactive)
Cc1ccc(-c2cc(C(=O)N3CCC[C@H]3CO)cc(S(=O)(=O)N3CCOCC3)c2)s1 | -0.348 (inactive) | 1.18 | -0.415 (inactive)
O=c1c(-c2ccccc2Cl)cc2c(n1Cc1ccncc1)CCN(Cc1ccnc3ccccc13)C2 | -0.09 (inactive) | -0.0903 | 0.915 (inactive)
CCOC(=O)c1nn(CCc2ccc(OC)cc2)c2c1CN(Cc1cccn1-c1ccccn1)CC2 | -0.341 (inactive) | 0.052 | -1.34 (inactive)
COC(=O)c1c(NC(=O)c2ccoc2)c2cc(NC(C)CSC)cnc2n1Cc1ccccc1 (stereo not drawn) | -1.27 (inactive) | 0.841 | -1.28 (inactive)
COc1cccc(COC2CN(CCc3ccccc3)C(=O)CN(C(=O)CN3CCOC3=O)C2)c1 (stereo not drawn) | -0.0866 (inactive) | -0.325 | 0.48 (inactive)
COc1ccc(CCn2nc(C(=O)N(C)C)c3c2CCN(C(=O)c2csc4c2CCCC4)C3)cc1 | -0.0604 (inactive) | -0.104 | 1.47 (inactive)
COCCN1C(=O)N(C)C(=O)C12CCN(Cc1cnc(-c3ccccc3)s1)CC2 | -0.0934 (inactive) | -0.895 | -0.285 (inactive)
CC(=O)c1cccc(-c2cc3c(n(C)c2=O)CCN(C(=O)c2ccc4[nH]c5c(c4c2)CCCC5)C3)c1 | -0.0854 (inactive) | -0.491 | -1.45 (inactive)
CC(C)N1C(=O)N(C)C2(CCN(Cc3ccc4c(c3)Cc3ccccc3-4)CC2)C1=O | -0.247 (inactive) | -0.55 | 0.225 (inactive)
Cc1ccc2c(CC(=O)N3CC(=O)N(CC(C)C)CC(OCc4ccccn4)C3)cc(=O)oc2c1 (stereo not drawn) | -0.0739 (inactive) | 0.0342 | 0.435 (inactive)
O=C(NCCn1ccnc1)c1cc(NCC2CC2)cc(S(=O)(=O)N2CCCC2)c1 | -0.151 (inactive) | 0.62 | 1.69 (inactive)
CCc1ccc(CNc2cnc3c(c2)c(NC(=O)c2cccnc2)c(C(=O)OC)n3CC(C)C)o1 | 3.75 (active) | 4.55 | -1.67 (inactive)
CC(C)CNC(=O)[C@@H]1C[C@H](CN2CCOCC2)CN(Cc2ccccc2)C1 | 0.428 (inactive) | 0.562 | 0.12 (inactive)
CC1=C(C(=O)N2CCc3c(c(C(=O)NCc4nccs4)nn3Cc3ccccc3)C2)OCCO1 | -0.132 (inactive) | 0.241 | 0.605 (inactive)
CC(C)CNC(=O)[C@H]1CNC[C@@H](CN2CCOCC2)C1 | 0.0168 (inactive) | 0.121 | -0.045 (inactive)
O=C(Nc1ccccc1Cl)N[C@H]1C[C@H]2C(=O)N[C@H](Cc3ccc(O)cc3)C(=O)N2C1 | -0.242 (inactive) | -0.509 | -0.455 (inactive)
C=CCn1nc(C(=O)N2CCSCC2)c2c1CCC(N1CCOc3ccc(Cl)cc3C1)C2 (stereo not drawn) | -0.526 (inactive) | -0.713 | 0.51 (inactive)
COc1ccccc1CNC1CCc2c(c(C(=O)N3CCc4ccccc4C3)nn2C)C1 (stereo not drawn) | -0.107 (inactive) | -0.0135 | 0.07 (inactive)
Cc1ccccc1CN[C@H]1C[C@H]2C(=O)N[C@@H]([C@@H](C)O)C(=O)N2C1 | 0.0812 (inactive) | -0.372 | 0.715 (inactive)
CN1C(=O)N(CCCc2ccncc2)C(=O)C12CCN(C1CCSCC1)CC2 | -0.208 (inactive) | -0.033 | 1.08 (inactive)
CCOC(=O)c1nn(Cc2ccc(OC)cc2)c2c1CN(C(=O)CSc1ncccn1)CC2 | -0.668 (inactive) | -0.456 | 0.665 (inactive)
C[C@H]1NC(=O)[C@@H]2C[C@H](NC(=O)c3cnn(-c4ccccc4)c3C(F)(F)F)CN2C1=O | 0.896 (inactive) | -0.434 | -1.26 (inactive)
COC(=O)c1c(NC(C)=O)c2cc(NC3CCOCC3)cnc2n1CCc1ccc(OC)cc1 | -0.209 (inactive) | 0.565 | 0.445 (inactive)
CC(=O)c1cccc(-c2cc3c(n(CC=C(C)C)c2=O)CCN(Cc2cnc(N(C)C)s2)C3)c1 | -0.385 (inactive) | 0.11 | 0.475 (inactive)
Cc1ccc(-c2cc(C(=O)NCC3CC3)cc(S(=O)(=O)N3CCOCC3)c2)s1 | -0.142 (inactive) | 0.0847 | 0.15 (inactive)
